Structures can show the parent of a compound that is named as a salt. ± gives the standard deviation or the standard deviation of the averaged measurements.
Columns and labels:
Conditions in all cases: 25 µM; exposure: 24-48 hpf
[1] = tested on: Danio rerio Tg(wt1b:EGFP) embryo, pronephros; test: glomerular separation, fold change vs DMSO control; higher = glomeruli further apart (abnormal)
Summary of the method: (§1)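 Features are reported as fold changes against the mean of same-day DMSO-treated embryos. Before that, values more than 2 SD away from the feature mean were excluded. The embryos, dechorionated Tg(wt1b:EGFP) zebrafish, had been exposed from 24 to 48 hpf at 28.5°C to 25 μM compound in 0.5% DMSO in HEPES-buffered E3 with 0.003% PTU, and distances and angles came from 16 manually set points on maximum projections of dorsal pronephros images in Fiji.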

[2] = tested on: Danio rerio Tg(wt1b:EGFP) embryo, pronephros; test: glomerular width (mean of left and right), fold change vs DMSO control; higher = wider glomerulus
Summary of the method: as §1

[3] = tested on: Danio rerio Tg(wt1b:EGFP) embryo, pronephros; test: fraction of imaged embryos annotated as normal kidney; higher = less nephrotoxic; extreme values may be limits of the assay
Summary of the method: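 Dechorionated Tg(wt1b:EGFP) zebrafish embryos were incubated with 25 μM compound in 0.5% DMSO, 5 mM HEPES-buffered E3 and 0.003% PTU from 24 to 48 hpf at 28.5°C. Pronephroi were then imaged by widefield fluorescence, and the fraction of embryos per treatment assigned by hand to the normal-kidney category is given.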

[4] = tested on: Danio rerio Tg(wt1b:EGFP) embryo, pronephros; test: pronephric angle neck segment to proximal convoluted tubule (mean of left and right), fold change vs DMSO control; higher = larger pronephric angle
Summary of the method: as §1

Compound | glomerular separation [1] | glomerular width [2] | fraction of imaged embryos annotated as normal kidney [3] | pronephric angle neck segment [4]
NS(=O)(=O)c1cc2c(cc1C(F)(F)F)NCNS2(=O)=O [Hydroflumethiazide] | 0.97 ± 0.25 | 1.07 ± 0.035 | 0.727 | 1.04 ± 0.14
CC(C)NCC(O)c1ccc(NS(C)(=O)=O)cc1 (configuration not stated) [Sotalol hydrochloride] | 0.82 ± 0.23 | 1.03 ± 0.062 | 0.8 | 1.01 ± 0.043
Nc1ccc(S(=O)(=O)Nc2nccs2)cc1 [Sulfathiazole] | 0.931 ± 0.36 | 0.936 ± 0.027 | 0.917 | 0.957 ± 0.019
CNCCCC1c2ccccc2C=Cc2ccccc21 [Protriptyline hydrochloride] | 0.765 ± 0.31 | 1.07 ± 0.027 | 0.75 | 0.973 ± 0.027
CN1C(=O)CC(c2ccccc2)C1=O (configuration not stated) [Phensuximide] | 0.924 ± 0.43 | 0.9434 ± 0.0058 | 0.889 | 0.997 ± 0.013
O=c1[nH]cnc2c1ncn2[C@H]1CC[C@@H](CO)O1 [Didanosine] | 1.24 ± 0.56 | 1.06 ± 0.052 | 0.7 | 0.972 ± 0.041
CO[C@@H]1[C@@H](O[C@@H]2O[C@H](C)[C@@H](O[C@H]3C[C@@](C)(O)[C@@H](OC(=O)CC(C)C)[C@H](C)O3)[C@H](N(C)C)[C@H]2O)[C@@H](CC=O)C[C@@H](C)[C@@H](O)/C=C/C=C/C[C@@H](C)OC(=O)C[C@H]1OC(C)=O [Josamycin] | 1.16 ± 0.39 | 1.13 ± 0.093 | 0.909 | 1.0423 ± 0.00028
C[C@H]1C[C@@H]2[C@H]([C@@H](O)C[C@@]3(C)[C@H]2CC[C@]3(O)C(=O)CO)[C@@]2(C)C=CC(=O)C=C12 [Methylprednisolone, 6-alpha] | 1.11 ± 0.4 | 1.21 ± 0.11 | 0.833 | 1.06 ± 0.088
Cc1ccccc1C(OCCN(C)C)c1ccccc1 (configuration not stated) [Orphenadrine hydrochloride] | 0.79 ± 0.21 | 1.04 ± 0.013 | 0.833 | 1 ± 0.015
Cc1c(N(C)CS(=O)(=O)O)c(=O)n(-c2ccccc2)n1C [Dipyrone] | 0.952 ± 0.36 | 0.936 ± 0.012 | 0.917 | 0.993 ± 0.021
COc1cc(N)c(Cl)cc1C(=O)NC1CCN(CCCOc2ccc(F)cc2)CC1OC (configuration not stated) [Cisapride] | 1.09 ± 0.39 | 1.066 ± 0.0076 | 0.583 | 0.992 ± 0.071
CC(C)C(=O)Nc1ccc([N+](=O)[O-])c(C(F)(F)F)c1 [Flutamide] | 1.54 ± 1.1 | 1.12 ± 0.03 | 0.667 | 1.05 ± 0.031
Nc1nnc(-c2cccc(Cl)c2Cl)c(N)n1 [Lamotrigine] | 0.99 ± 0.4 | 0.999 ± 0.016 | 0.9 | 0.998 ± 0.039
CC(Cc1cccc(C(F)(F)F)c1)NCCOC(=O)c1ccccc1 (configuration not stated) [Benfluorex] | 0.843 ± 0.23 | 1 ± 0.03 | 0.917 | 1.04 ± 0.045
c1ccc2c(c1)CCCC2C1=NCCN1 (configuration not stated) [Tetrahydrozoline hydrochloride] | 0.793 ± 0.31 | 1.06 ± 0.027 | 1 | 0.98 ± 0.042
CCCCNc1c(C(=O)OCC)c(C)nc2c1cnn2CC [Tracazolate hydrochloride] | 1.18 ± 0.63 | 0.929 ± 0.072 | 0.917 | 1.06 ± 0.015
CCCc1nc(C)c2c(=O)nc(-c3cc(S(=O)(=O)N4CCN(CC)CC4)ccc3OCC)[nH]n12 [Vardenafil] | 1.24 ± 0.46 | 1.02 ± 0.021 | 0.667 | 0.981 ± 0.041
O=C(CCCCCCC(=O)Nc1ccccc1)NO [Vorinostat] | 1.25 ± 0.51 | 0.947 ± 0.056 | 0.667 | 1 ± 0.053
COc1ccc(C[C@@H]2c3cc(OC)c(OC)cc3CC[N@+]2(C)CCC(=O)OCCCCCOC(=O)CC[N@@+]2(C)CCc3cc(OC)c(OC)cc3[C@H]2Cc2ccc(OC)c(OC)c2)cc1OC [Cisatracurium besylate] | 0.571 ± 0.3 | 1.21 ± 0.0036 | 0.833 | 0.984 ± 0.035
CCCCOC(=O)c1ccc(O)cc1 [Butylparaben] | 1.67 ± 0.4 | 0.994 ± 0.022 | 0.5 | 1.11 ± 0.038
c1ccc(C2CN3CCSC3=N2)cc1 (configuration not stated) [Tetramisole hydrochloride] | 0.817 ± 0.29 | 1.05 ± 0.032 | 0.75 | 0.94 ± 0.035
CC(C)(C(=O)O)c1ccc(C(O)CCCN2CCC(C(O)(c3ccccc3)c3ccccc3)CC2)cc1 (configuration not stated) [Fexofenadine hydrochloride] | 0.859 ± 0.33 | 1.12 ± 0.028 | 0.833 | 0.956 ± 0.033
C[C@]12C=CC(=O)C=C1CC[C@@H]1[C@@H]2[C@@H](O)C[C@@]2(C)[C@H]1CC[C@]2(O)C(=O)CO [Prednisolone] | 1.36 ± 0.94 | 1.22 ± 0.043 | 0.75 | 1.04 ± 0.02
O=C1c2cccc(O)c2C(=O)c2c(O)cccc21 [1,8-Dihydroxyanthraquinone] | 1.16 ± 0.45 | 1 ± 0.04 | 0.917 | 1.03 ± 0.036
CCN1CCCC1CNC(=O)c1cc(S(N)(=O)=O)ccc1OC (configuration not stated) [Sulpiride] | 1.08 ± 0.28 | 1.02 ± 0.023 | 0.75 | 0.983 ± 0.032
CCOC(=O)NNc1nncc2ccccc12 [Todralazine hydrochloride] | 0.937 ± 0.25 | 0.993 ± 0.06 | 0.917 | 0.963 ± 0.031
Cc1cnc(C(=O)NCCc2ccc(S(=O)(=O)NC(=O)NC3CCCCC3)cc2)cn1 [Glipizide] | 0.984 ± 0.34 | 1.056 ± 0.0043 | 0.833 | 0.944 ± 0.021
Cc1scc2c1N(C(=O)CN1CCN(C)CC1)c1ccccc1NC2=O [Telenzepine dihydrochloride] | 0.967 ± 0.17 | 0.937 ± 0.032 | 1 | 0.963 ± 0.01

Reference: the supplement of paper PMC7366291
